Measurements from PubChem BioAssay AID488966 (Southern Research Specialized Biocontainment Screening …, 2010).
Where “and” joins values, the source holds several entries; their conditions need not be identical. Identical values can stand only once. About 55 (0.02%) of roughly 340,000 compounds were called active.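 Rule for the calls: active = phage lysis inhibition, versus mean bacterial control, above a set limit; inconclusive = no clear call, values can overlap the other calls; inactive = the rest.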 The list is a sample of the results. Potency and affinity values are given separately.

assay: inhibition of K1F phage lysis, E. coli UTI89, bacterial capsule biogenesis inhibitors, alamar blue (AID 488966); conditions: 2 h; inhibition: at 100 µM, stronger effect = higher value unless noted; series mostly up to 300 µM;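 note: capsule biogenesis inhibitors block K1F phage lysis so surviving cells raise fluorescence; higher fluorescence means more inhibition of phage lysis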

inhibition, inactive:
CC(C)OCCCNC(=O)c1cc(-c2cccs2)nc2ccccc12 0.22%
CC1(C(=O)O)CCC(C(=O)Nc2ccccc2)C1(C)C (stereo unspecified) 0.32%
COc1ccc(NC(=O)C2CCC(C)(C(=O)O)C2(C)C)cc1 (stereo unspecified)
CC(=O)c1ccccc1OCCCOc1cccc2cccnc12 0.48%
O=C(Nc1ccc(Br)cc1)c1ccc2ncsc2c1
O=C(Nc1ccc(F)cc1)c1ccc2ncsc2c1 0.29%
O=C(O)c1cc(-c2ccccc2)nn1CC1CC(c2cccnc2)=NO1 (stereo unspecified) 1.3%
O=C(NCc1ccccc1)C1CCCN(S(=O)(=O)c2ccc(Br)cc2)C1 (stereo unspecified) 1.64% [at 50 µM, stronger effect = higher value]
CC(C)(C)c1ccc(OCC(O)CN(CCO)CC(O)Cn2ccc3ccccc32)cc1 (stereo unspecified) 0.2%
CC1(c2ccccc2)NC(=O)N(NC(=O)CSc2n[nH]c(N)n2)C1=O (stereo unspecified) 0.72%
COc1ccc(S(=O)(=O)N2CCN(c3ccccc3OC)CC2)cc1 0.03%
Cc1ccc(C)c(NC(=O)COC(=O)CCc2ccc(S(=O)(=O)N3CCOCC3)cc2)c1 -0.17%
CC(=O)Nc1cccc(-c2nnc(SCC(=O)N3CCCCC3)n2C)c1 0.94%
COc1ccccc1OCC(O)CN1CCN(CC(=O)Nc2c(C)cccc2C)CC1 (stereo unspecified) 3.11% and 2.01%
Cc1ccc(NC(=O)CCC(=O)NNC(=O)COc2cccc3ccccc23)c(C)c1 -0.27%
Cc1cc(C)c(NC(=O)COc2nncc3ccccc23)c(C)c1 -1.44%
CC(C)NC(=O)COc1cccc2ccccc12 1.21%
CC(CCc1ccccc1)NC(=O)CN1CCOc2ccccc21 (stereo unspecified) 0.85%
CSc1ccc(CN(C)CC(=O)Nc2ccc(NC(C)=O)cc2)cc1 -0.1%
CCN(CC)CCCNc1nc(-c2ccccc2)nc2ccccc12 0.145% [at 50 µM, stronger effect = higher value]
COc1ccc(-c2nc(NCCCN(C)C)c3ccccc3n2)cc1 5.55%
O=C(O)CCCC(=O)Nc1cccc(C(=O)Nc2ccccc2C(=O)O)c1 1.41%
O=C1c2ccccc2C(=O)c2c(Nc3ccc(CCO)cc3)ccc(O)c21 -1.03% [at 50 µM, stronger effect = higher value]
O=C1c2cccc(NCCCNCCO)c2C(=O)c2cccc(NCCCNCCO)c21
N=C(N)SCCc1cnc[nH]1 1.68%
Cc1cccc(CSC(=N)N)c1 7.29%
CCc1cc2cc(C)cc(C)c2nc1SCC(=O)Nc1cc(C)on1 0.23%
CCn1ncc(C2=NOC(C(=O)Nc3cccc(C(C)=O)c3)C2)c1C (stereo unspecified) 4.79%
COc1ccccc1C(=O)NCCC(=O)NC1CCCCCC1 0.81% [at 50 µM, stronger effect = higher value]
CCCNC(=O)C(=O)Nc1ccc2c(c1)N(S(=O)(=O)c1cccs1)CCC2 1.18% [at 50 µM, stronger effect = higher value]
CCCn1nc(-c2nnc(-c3ccc(C)c(C)c3)o2)c2ccccc2c1=O 0.05%
CCOc1ccc(S(=O)(=O)NCc2cccnc2)cc1C 0.14%
CCCCS(=O)CC(COC)OC(=O)c1ccccc1 (stereo unspecified) 0.21%
COC(=O)/C=C/C(=O)Nc1ccc(O)c(Cl)c1 -2.78%
C/C(=N\NC(=O)C(O)c1ccccc1)c1ccc(Cl)cc1 (stereo unspecified) 0%
Cc1cccc(NC(=O)Nc2ccncc2)c1 3.48%
COc1ccc(CNC(=O)CN2C(=O)CSc3ccc(S(=O)(=O)N4CCCCC4)cc32)cc1 0.13%
Cc1nn(CC(=O)Nc2ccc(N3CCOCC3)cc2)c(C)c1Br -0.525% [at 50 µM, stronger effect = higher value]
COc1ccc(NC(=O)CN2C(=O)/C(=C3\SC(=S)N(CCC(=O)O)C3=O)c3ccccc32)cc1 1.3% [at 50 µM, stronger effect = higher value]
CCCOc1ccc(C(=O)O)cc1 -0.2%
CCOC(=O)C1CCN(C(=O)CN(c2ccc3c(c2)OCO3)S(C)(=O)=O)CC1 0.52%
COc1ccc(C(C)(C)C)cc1S(=O)(=O)N1CCN(C)CC1 0.43%
Cc1c(N(C(=O)Nc2ccccc2)C2=NCC(C)S2)c(=O)n(-c2ccccc2)n1C (stereo unspecified) 0.11%
COc1ccc(C[C@@H]2CN3C(=NC[C@@H]3Cc3ccc(O)cc3)N2C[C@H](C)NC(=O)CCC2CCCCC2)cc1 0.18%
CS(=O)(=O)N(CC(=O)NN=C1CCCCCC1)c1ccc(Oc2ccccc2)cc1 0.37%
Cc1cc(N(C)/N=C/c2ccccc2O)nc(-c2ccccc2O)n1 -1.22%
Cc1ccc(N2C(=O)C3C4CCC(O4)C3C2=O)c(OC(F)F)c1 (stereo unspecified) 2% [at 50 µM, stronger effect = higher value]
CCOc1ccc(C(=O)C(CCC(CN(C)C)C(=O)c2ccc(OCC)cc2)CN(C)C)cc1 (stereo unspecified) 0.87%
CCN(CC)c1ccc(C(=O)Nc2cccc(F)c2)cc1 2.12%
CSc1nnc(-c2cccn(Cc3cccc(Cl)c3)c2=O)o1 0.19%
C[C@H](NC(=O)c1nc[nH]c1C(=O)N[C@@H](CCCCNC(=O)OC(C)(C)C)C(=O)OC(C)(C)C)c1ccccc1 2.05%
COc1ccc(NS(=O)(=O)c2cccc(C(=O)NCCCN3CCOCC3)c2)cc1 1% [at 50 µM, stronger effect = higher value]
COc1ccc(N2C(=O)C(CC(=O)Nc3ccccc3)N(Cc3cccs3)C2=O)cc1 (stereo unspecified) -4.46%
CCOC(=O)c1c(C)n(C)c2cc(-c3ccc(F)cc3)c(O)cc12 7.65%
O=C(Nc1ccncc1)Nc1cccc(F)c1 0.13%
O=S(=O)(c1ccc(S(=O)(=O)N(Cc2ccco2)Cc2ccccc2Cl)cc1)N1CCCC1 0.31%
COc1ccc(NC(=O)Nc2cc(C(C)(C)C)on2)cc1OC 1.47% [at 50 µM, stronger effect = higher value]
CCN1C(=O)N[C@@H](c2cccc(C(F)(F)F)c2)[C@@H](C(=O)OC)[C@H]1C 0.13%
CCOC(=O)C1(Cc2ccc(Cl)cc2)CCN(C(C)Cc2ccc(O)c(OC)c2)CC1 (stereo unspecified) 0.5%
O=c1c(Cl)c(NS(=O)(=O)c2ccccc2)cnn1-c1ccccc1 0.1%
Cc1ccn2cc(-c3cccc(S(=O)(=O)N4CCCCC4)c3)nc2c1 -0.04%
COc1cccc(C2C3=C(CC(C)(C)CC3=O)Nc3cc4c(cc32)OCO4)c1 (stereo unspecified) 2.26%
Cc1ccc(NC(=O)N/C=C/c2ccco2)cc1 -0.09%
Cc1ccc(NC(=O)CN(C)C(=O)COc2ncnc3ccc(Br)cc23)cc1 0.5% [at 50 µM, stronger effect = higher value]
Cc1ccccc1C(=O)N=c1ccn(-c2nc3ccccc3nc2NS(=O)(=O)c2ccccc2)cc1 0.1%
O=C(COC(=O)c1ccccn1)Nc1ncc(C(F)(F)F)cc1Cl 1.67%
CCC(OC(=O)c1nsc(Cl)c1Cl)C(=O)NCCOC (stereo unspecified) -0.07%
O=C(NCc1ccccc1Cl)c1cc([N+](=O)[O-])ccc1Cl 0.11%
Cc1cc(C)c2c3c(oc2n1)C(=O)N(c1cccc(Cl)c1)CC(=O)N3 0.63%
COc1ccc2[nH]c3c(c2c1)CCN1C(=O)N([C@@H](C)C(=O)NCc2ccc(F)cc2)C(=O)[C@]31C 1.55%
COc1ccc(CCNC(=O)C23CCC(C)(C(=O)O2)C3(C)C)cc1OC (stereo unspecified) 1.58% [at 50 µM, stronger effect = higher value]
COc1ccc2c(c1)C1=C(CC2)C(c2ccc(C)cc2)NC(=S)N1 (stereo unspecified) -0.41%
Clc1ccc(-n2nnnc2-c2cnc3ccc(Cl)cc3c2-c2ccccc2)cc1 0.85%
O=C(Nc1cc2c3c(c1)CC(=O)N3CCC2)c1c(F)cccc1F 1.43% [at 50 µM, stronger effect = higher value]
O=C(NN=Cc1ccccc1O)C(O)(c1ccccc1)c1ccccc1 -1.49%
O=C(O)CCC(=NNC(=O)c1cccc(S(=O)(=O)N2CCCCC2)c1)c1ccccc1 0.71% [at 50 µM, stronger effect = higher value]
Cc1cccc(NC(=O)/C(C#N)=C/c2ccc(Cl)cc2)n1 0%
CC(=O)NN=C1CCC(c2ccccc2)CC1 (stereo unspecified) 4.73%
CC(=O)Nc1ccc(Nc2ccc(S(=O)(=O)C(F)(F)F)cc2[N+](=O)[O-])cc1 -2.27%
O=C1CCc2cc(NS(=O)(=O)c3ccc(Cl)cc3)cc3c2N1CC3 -0.37% [at 50 µM, stronger effect = higher value]
CC(C)Nc1nc(SCC(=O)Nc2ccccc2)nc(N2CCOCC2)n1 -0.955% [at 50 µM, stronger effect = higher value]
COc1ccc(C(=O)N2CCN(C)C(C)C2)cc1OC1CCN(C(C)=O)CC1 (stereo unspecified) -0.02%
c1ccc(C(c2nnnn2C2CCCCC2)N2CCc3ccccc3C2)nc1 (stereo unspecified) 6.52%
COc1ccccc1OCC(=O)NNC(=O)c1cccs1 5.22%
COC(=O)c1sccc1NC(=O)Nc1cccc(Cl)c1Cl 0.2%
CCOc1ccc(NC(=S)N2CCCC2)cc1 0.16%
